Data published in PubChem BioAssay (NCI).
About 83,000 compounds went through this panel and 20% of them were active in at least one assay; those are over-represented in the sample as a whole.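 Cells were grown in 96-well plates and exposed to the test compound at a single concentration for 48 hours; results are reported as percent growth, with values below 10 considered active.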 A number with no mark means an inactive call. Active and inactive are the calls of the source.

Key:
Test in all cases: NCI-60 one-dose screen, 48 h (100 = growth as untreated, 0 = no growth, -100 = all killed)
Conditions in all cases: 10 µM unless noted
[1] = system: HCT-15 colon
[2] = system: HT29 colon
[3] = system: SNB-75 CNS
[4] = system: SNB-19 CNS
[5] = system: U251 CNS
[6] = system: PC-3 prostate
[7] = system: SK-MEL-5 melanoma
[8] = system: UACC-62 melanoma
[9] = system: LOX IMVI melanoma
[10] = system: SK-MEL-28 melanoma

CCOC(=O)/C(C#N)=C(/CC)OCC
growth [1]: 109%
growth [2]: 103%
growth [3]: 90.8%
growth [4]: 106%
growth [5]: 103%
growth [6]: 93.6%
growth [7]: 110%
growth [8]: 110%
growth [9]: 91.4%

O=C(CCl)NC1c2ccccc2Oc2ccccc21
growth [1]: 50.8%
growth [2]: 80.5%
growth [3]: 74.5%
growth [4]: 94.3%
growth [5]: 47.7%
growth [6]: 80.7%
growth [7]: 73.8%
growth [8]: 68.1%
growth [9]: -1.57% (active)

Nc1cc(N)c2nc(NCCc3ccc(Cl)c(Cl)c3)cnc2c1
growth [1]: 90%
growth [2]: 41.7%
growth [3]: 57.9%
growth [4]: 66%
growth [5]: 7.5% (active)
growth [6]: 43.9%
growth [7]: 37.2%
growth [8]: 33.7%
growth [9]: 39.7%
growth [10]: 104%

COc1ccc(C2C3(C#N)C(N)=NC(=C(C#N)C#N)C23C#N)cc1OC (stereo unspecified)
growth [1]: 114%
growth [2]: 116%
growth [3]: 107%
growth [4]: 106%
growth [5]: 103%
growth [6]: 111%
growth [7]: 105%
growth [8]: 99.8%
growth [9]: 98.7%
growth [10]: 115%

COc1cc2cc3cc4cc(OC)c(OC)cc4c(C)[n+]3cc2cc1OC (tested in a mixture with another compound)
growth [1]: 91.8%
growth [2]: 79.2%
growth [3]: 73.1%
growth [4]: 96.2%
growth [5]: 76.9%
growth [6]: 67.8%
growth [7]: 82.4%
growth [8]: 84.3%
growth [9]: 84.4%
growth [10]: 116%

CCCNC(=O)Oc1ccc(/C(=C(/C)Cc2ccc(OC)cc2)c2ccc(OCCN3CCCCC3)cc2)cc1
growth [1]: 50.2%
growth [2]: 28.9%
growth [3]: 63.6%
growth [4]: 94.1%
growth [5]: 69.9%
growth [6]: 77%
growth [7]: 78.2%
growth [8]: 97.5%
growth [9]: 84.8%
growth [10]: 100%

O=C(Nn1cnc2ccccc21)N1CCCC1
growth [1]: 112%
growth [2]: 109%
growth [3]: 107%
growth [4]: 110%
growth [5]: 99.8%
growth [6]: 106%
growth [7]: 113%
growth [8]: 105%
growth [9]: 98.1%

CCCC(C)c1cc(Cc2cc(Cl)cc(Cl)c2O)c(O)c(Cc2cc(Cl)cc(Cl)c2O)c1 (stereo unspecified)
growth [1]: 6.15% (active)
growth [2]: 14.4%
growth [3]: 12.2%
growth [4]: 24.2%
growth [5]: 7.55% (active)
growth [6]: 3.76% (active)
growth [7]: -58.5% (active)
growth [8]: -5.72% (active)
growth [9]: 5.31% (active)
growth [10]: 8.03% (active)

O=C1/C(=C\c2cn(-c3nc(N4CCOCC4)nc(N4CCOCC4)n3)c3ccccc23)c2ccccc2N1c1c(Cl)cccc1Cl
growth [1]: 64.5%
growth [2]: 73.9%
growth [3]: 0.936% (active)
growth [4]: 69.6%
growth [5]: 53.5%
growth [6]: 24.3%
growth [7]: 83%
growth [8]: 46.6%
growth [9]: 69.8%

C/C(CCC(=O)O)=N/Nc1ccc([N+](=O)[O-])cc1
growth [1]: 34.5%
growth [2]: 86.1%
growth [3]: 101%
growth [4]: 94.4%
growth [5]: 75.7%
growth [6]: 65.1%
growth [7]: 46.3%
growth [8]: 23%
growth [9]: 23.9%
growth [10]: 104%

Cc1ccc(NC(=O)CCl)cc1Cl
growth [1]: 80.9%
growth [2]: 107%
growth [3]: 91%
growth [4]: 94.5%
growth [5]: 80.5%
growth [6]: 86.8%
growth [7]: 87.2%
growth [8]: 80.5%
growth [9]: 6.84% (active)
growth [10]: 107%

COc1cc(-c2nn(-c3ccc(NC(=O)c4ccc(Cl)c(C(F)(F)F)c4)cc3)cc2-c2ccncc2)ccc1Cl
growth [1]: -44.1% (active)
growth [2]: -75.5% (active)
growth [3]: -7.6% (active)
growth [4]: 32.9%
growth [5]: 22.2%
growth [6]: 2.37% (active)
growth [7]: -93.3% (active)
growth [8]: -0.867% (active)
growth [9]: 21.6%

S=C(N/N=C/c1cc(Cl)cc(Cl)c1)NC12CC3CC(CC(C3)C1)C2
growth [1]: 84.9%
growth [2]: 49.9%
growth [3]: 45.6%
growth [4]: 93.6%
growth [5]: 40.6%
growth [6]: 75.5%
growth [7]: 97%
growth [8]: 89.5%
growth [9]: 45.1%
growth [10]: 90.9%

O=CN/N=C/c1ccc(Cl)c([N+](=O)[O-])c1
growth [1]: 47.3%
growth [2]: 6.89% (active)
growth [3]: 62.2%
growth [4]: 32.5%
growth [5]: 11.9%
growth [6]: 1.87% (active)
growth [7]: 14.2%
growth [8]: 18%
growth [9]: 17%
growth [10]: 43%

O=C(OCC1CC2(Cl)C(Cl)=C(Cl)C1(Cl)C2(Cl)Cl)C1C(C(=O)OCC2CC3(Cl)C(Cl)=C(Cl)C2(Cl)C3(Cl)Cl)C2(Cl)C(Cl)=C(Cl)C1(Cl)C2(Cl)Cl (stereo unspecified)
growth [1]: 99.9%
growth [2]: 99.6%
growth [3]: 97.8%
growth [4]: 106%
growth [5]: 99.2%
growth [6]: 105%
growth [7]: 104%
growth [8]: 107%
growth [9]: 122%

COc1cccc(Cn2cc3c(c2)-c2oncc2CC3)c1
growth [1]: 18.7%
growth [2]: 9.25% (active)
growth [3]: 25.2%
growth [4]: 39.4%
growth [5]: 31.7%
growth [6]: 27.4%
growth [7]: 6.37% (active)
growth [8]: 46.2%
growth [9]: 34.7%

Cc1ccc(C(C)C)c(OCc2ccc(C(=O)N/N=C/c3cccc(O)c3O)cc2)c1
growth [1]: 13.4%
growth [2]: 39.6%
growth [3]: 44.7%
growth [4]: 45.6%
growth [5]: 28.3%
growth [6]: 39.4%
growth [7]: 38.6%
growth [8]: 30.8%
growth [9]: -12.3% (active)

COC1=CC(c2ccc[nH]2)=N/C1=C\c1[nH]c(C)c(C(=O)CCCCC(=O)NC(C)(C)C)c1C
growth [1]: -31.8% (active)
growth [2]: 3.41% (active)
growth [3]: 41.5%
growth [4]: 70.1%
growth [5]: 22%
growth [6]: -31.3% (active)
growth [7]: 50.8%
growth [8]: 69.1%
growth [9]: -34.4% (active)

COc1cc(-c2nc3c(c(C)nc4c3nnn4-c3ccccc3)c(=O)o2)cc(OC)c1OC
growth [1]: 113%
growth [2]: 115%
growth [3]: 89.6%
growth [4]: 110%
growth [5]: 111%
growth [6]: 104%
growth [7]: 106%
growth [8]: 102%
growth [9]: 101%

COc1cccc(NC(=O)NCCNc2nccc(-c3c(-c4ccc(F)cc4)nc4sccn34)n2)c1
growth [1]: 56.4%
growth [2]: 39.8%
growth [3]: 48.3%
growth [4]: 86.3%
growth [5]: 77.6%
growth [6]: 89.9%
growth [7]: 61.6%
growth [8]: 68.2%
growth [9]: 72.6%

CC#Cc1nc(Nc2cc(C)[nH]n2)c2ccccc2n1
growth [1]: -0.521% [100 µM] (active)
growth [2]: 2.45% [100 µM] (active)
growth [3]: -14.3% [100 µM] (active)
growth [4]: 43% [100 µM]
growth [5]: -25.5% [100 µM] (active)
growth [6]: -28.8% [100 µM] (active)
growth [7]: -71.9% [100 µM] (active)
growth [8]: -84.1% [100 µM] (active)
growth [9]: -58.5% [100 µM] (active)

CCOC(=O)C1=C(c2ccccc2)NC(=O)NC1CN1C(=O)c2ccccc2C1=O (stereo unspecified)
growth [1]: 115%
growth [2]: 110%
growth [3]: 98.8%
growth [4]: 107%
growth [5]: 102%
growth [6]: 100%
growth [7]: 104%
growth [8]: 98.5%
growth [9]: 110%

O=S(=O)(O)c1ccc2c(c1)Sc1cc(S(=O)(=O)O)ccc1O2
growth [1]: 113%
growth [2]: 106%
growth [3]: 93.2%
growth [4]: 103%
growth [5]: 102%
growth [6]: 99.2%
growth [7]: 112%
growth [8]: 96%
growth [9]: 99.7%

O=C1C(=O)c2ccccc2C(O)=C1CCCc1ccc(C2CCCC2)cc1
growth [1]: 19.6%
growth [2]: 34.7%
growth [3]: 39.9%
growth [4]: 40.9%
growth [5]: 29.2%
growth [6]: 35.6%
growth [7]: 15.6%
growth [8]: 40.7%
growth [9]: 1.77% (active)

Cc1c(Cc2ccccc2)c(=O)oc2c(C)c(OCC(=O)n3nc(C#N)cc3N)ccc12
growth [1]: 103%
growth [2]: 95.6%
growth [3]: 81%
growth [4]: 98.9%
growth [5]: 106%
growth [6]: 89%
growth [7]: 103%
growth [8]: 99.1%
growth [9]: 96.7%

O=C1NCCN1/N=C/c1c(Cl)nc2n1CCS2
growth [1]: 101%
growth [2]: 108%
growth [3]: 101%
growth [4]: 108%
growth [5]: 86.1%
growth [6]: 76.3%
growth [7]: 132%
growth [8]: 135%
growth [9]: 101%

c1ccc(-c2cn3ccnc3c(-c3ccc4ncn(C5CCCCC5)c4c3)n2)cc1
growth [1]: 48.4%
growth [2]: 51.7%
growth [3]: 55.6%
growth [4]: 77.1%
growth [5]: 62.7%
growth [6]: 7.96% (active)
growth [7]: 63.5%
growth [8]: 34.4%
growth [9]: 60.4%

COc1ccc(C(=O)CN2C(=O)NC(c3ccccc3)(c3ccccc3)C2=O)cc1
growth [1]: 99.5%
growth [2]: 100%
growth [3]: 86.7%
growth [4]: 102%
growth [5]: 101%
growth [6]: 95%
growth [7]: 99.7%
growth [8]: 99.4%
growth [9]: 98%
growth [10]: 103%

CCOc1ccc(N(C)c2ccc(/C=C/C3=[N+](C)c4ccccc4C3(C)C)cc2)cc1
growth [1]: 18.9%
growth [2]: -25.1% (active)
growth [3]: 41.6%
growth [4]: 26.8%
growth [5]: -82.8% (active)
growth [6]: 0.484% (active)
growth [7]: 2.07% (active)
growth [8]: 28.5%
growth [9]: -48.1% (active)
